Source: PubChem BioAssay (EPA / NIEHS)
Activity calls are given as the source filed them. How the source made its calls, unless noted: active means hit-call score of the fitted dose curve at least 0.9, where 1 is the maximum; inactive means score below 0.9.

Experiments:
[1] = CCTE_Deisenroth_H295R-HTRF_384WELL_ESTRADIOL: CCTE's H295R-HTRF Assay Evaluation of Estradiol Concentration, Deisenroth Lab (AID 2284361); conditions: actives raise or lower the signal
Method in brief: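 Estradiol secreted into medium by H295R adrenocortical cells, quantified by HTRF after 48 h dosing over a nine-point 0.001 - 100 uM final range; gain or loss versus DMSO. Parallel ATP-luminescence viability readout; n=5 experiments.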

[2] = CCTE_Deisenroth_H295R-HTRF_384WELL_TESTOSTERONE: CCTE's H295R-HTRF Assay Evaluation of Testosterone Concentration, Deisenroth Lab (AID 2284373); conditions: actives raise or lower the signal
Method in brief: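 Secreted testosterone was quantified by HTRF immunoassay of medium from human adrenocortical H295R cells after 48 h chemical exposure at 0.001–100 uM final. Gain or loss was fitted against DMSO. ATP-based viability was read on matched wells, five experimental replicates.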

[3] = tested on: SERPINA7 (gene 6906); test: CCTE_GLTED_hTBG: CCTE's human Thyroxine-binding Globulin (TBG) Inhibition Assay, Great Lakes Toxicology and Ecology Division (GLTED) Lab (AID 2284343; active means hit-call score of the fitted dose curve at least 0.9, where 1 is the maximum;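 further: active chemicals lower fluorescence versus DMSO baseline by displacing probe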)
Method in brief: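 Fluorescence (ex 380/em 475) reports ANSA displaced from human TBG after a 2 h incubation with test chemical, without cells. Loss of signal indicates displacement, with DMSO serving as baseline.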

[4] = tested on: Brachyury (BRA) Protein Expression, Deisenroth Lab, TBXT (gene 6862); test: CCTE_Deisenroth_DEVTOX-GLR_legacy_Bra: (Legacy) CCTE's DevTox GLR-Endo Assay Evaluation of Brachyury (BRA) Protein Expression, Deisenroth Lab (AID 2284329)
Protocol: CCTE_Deisenroth_DEVTOX-GLR_legacy assay is a cell-based, multiplex-readout assay that uses RUES2-GLR, a human pluripotent cell line, with measurements taken at 48 hours after chemical dosing in a 384-well microplateCCTE_Deisenroth_DEVTOX-GLR_legacy_Bra is one of 4 assay components calculated from the CCTE_Deisenroth_DEVTOX-GLR_legacy assay that measures an increase in the percentage of cells in an […] state. It is designed to make measurements of inducible reporter a form of fluorescent protein induction as detected with optical fluorescence microscopy. Percentage Bra+ cells are determined by calculating the number of Bra+ cells divided by cell count. A cell is Bra+ if the cell Bra mean intensity is 5x BMAD above the pluripotent control median cell Bra mean. The assay endpoint was analyzed with bidirectional fitting with the 0.2% DMSO control median percent Bra in the DEVTOX-GLR assay subtracted.Data from the assay component CCTE_Deisenroth_DEVTOX-GLR_legacy_Bra was analyzed into 1 assay endpoint. This assay endpoint, CCTE_Deisenroth_DEVTOX-GLR_legacy_Bra, was analyzed in the positive analysis fitting direction relative to DMSO as the negative control and baseline activity. […] Furthermore, this assay endpoint can be referred to as a secondary readout, because this assay has produced multiple assay endpoints where this one serves as a measure of mesoderm differentiation. […]

[5] = CCTE_Deisenroth_DEVTOX-GLR_legacy_CellCount: (Legacy) Viability Assessment in CCTE's DevTox GLR-Endo Assay, Deisenroth Lab (AID 2284331); conditions: actives raise or lower the signal
Method in brief: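 Viability is taken from imaged nuclei counts in fixed RUES2-GLR cultures after 48 h of differentiation under two 24 h-spaced chemical exposures, 10 concentrations from 1 nM to 200 uM, gain or loss versus DMSO baseline.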

[6] = tested on: SRY-box transcription factor 17 (SOX17) Protein Expression, Deisenroth Lab, SOX17 (gene 64321); test: CCTE_Deisenroth_DEVTOX-GLR_legacy_Sox17: (Legacy) CCTE's DevTox GLR-Endo Assay Evaluation of SRY-box transcription factor 17 (SOX17) Protein Expression, Deisenroth Lab (AID 2284341); conditions: actives raise or lower the signal
Method in brief: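 Endoderm-differentiation readout in RUES2-GLR human pluripotent cells at 48 h, concentrations spanning 1 nM - 200 uM. Sox17-positive cells divided by total cell count; gain or loss relative to DMSO solvent control, n=4 experimental replicates.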

[7] = tested on: SRY-box transcription factor 2 (SOX2) Protein Expression, Deisenroth Lab, SOX2 (gene 6657); test: CCTE_Deisenroth_DEVTOX-GLR_legacy_Sox2: (Legacy) CCTE's DevTox GLR-Endo Assay Evaluation of SRY-box transcription factor 2 (SOX2) Protein Expression, Deisenroth Lab (AID 2284346)
Method in brief: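 Two exposures, 24 h apart, during 48 h defined-media differentiation of seeded RUES2-GLR cells; nuclei-stained cells imaged. Sox2 positivity called at 5x BMAD above endoderm control median, DMSO median subtracted.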

For `N#Cc1ccc(C(c2ccc(C#N)cc2)n2cncn2)cc1`, the outcome [1] was “inactive” and the outcome [2] was “inactive”.
In the case of `CC(CCC(=O)O)(c1ccc(O)cc1)c1ccc(O)cc1`, the AC50 [3] is reported as 37.7 µM (active).
With `Cc1ccc(C)c(OCCCC(C)(C)C(=O)O)c1` the AC50 [3] was 27 µM (active).
In the case of `Oc1ccccc1Cc1ccccc1O`, the AC50 [3] is reported as 8.67 µM (active).
With `CCOC(=O)C1=NOC(c2ccccc2)(c2ccccc2)C1` the AC50 [3] was 2.68 µM (active).
In the case of `CCCCCCCOC(=O)c1ccc(O)cc1`, the AC50 [3] is reported as 10.6 µM (active).
In the case of `C=C[C@@]1(C)CC(=O)[C@]2(O)[C@@]3(C)[C@@H](O)CCC(C)(C)[C@@H]3[C@H](O)[C@H](OC(C)=O)[C@@]2(C)O1`, the AC50 [1] is reported as 3.68 µM (active) and the AC50 [2] is reported as 0.566 µM (active).
For `CCCCOCCOC(=O)COc1ccc(Cl)cc1Cl`, the AC50 [3] was 12.7 µM (active).
In the case of `CC1(C)[C@@H]2CC[C@@]1(C)C(=O)C2`, the outcome [4] is reported as “inactive”, the outcome [5] is reported as “inactive” and the outcome [6] is reported as “inactive”. The outcome [7] was “inactive”.
For `COc1ccc(C(=O)c2ccccc2)c(O)c1`, the AC50 [3] was 7.45 µM (active).
